Laboratory results taken from ChEMBL document CHEMBL4513216, “Probing the Open Global Health Chemical Diversity Library for Multistage-Active Starting Points for Next-Generation Antimalarials” (ACS Infect Dis, 2020).
Out of some 65,000 compounds screened, about 2,100 (3.2%) showed an effect of 50% or more. The median lay at about -52%. This is one part of a sample in which strong results are shown more often than they occur.

The compounds below were run on Plasmodium falciparum (assay: Screen against P. falciparum Asexual Blood Stage (ABS), at 5uM). Details: tested at 5 uM.
Type: functional, Dd2

Row | Structure (SMILES) | INHIBITION
1 | COc1cccc(CN2CCCC(Nc3cccc(F)c3)C2)c1O (configuration not stated) | 67.3%
2 | Cc1cc(C)n(C2CN(CC(O)c3ccc(C(F)(F)F)cc3)C2)n1 (configuration not stated) | 65.4%
3 | COc1ccc(CN2CCC(O)(CN3CCCCC3)C2)c(C)c1 (configuration not stated) | 67.6%
4 | O=C1N(Cc2ccc(F)c(F)c2)CCCC12CCN(C1CCCCC1)C2 (configuration not stated) | 60.9%
5 | Cc1cc(C)n(CC2CCCCN2CC(=O)Nc2c(C)n[nH]c2C)n1 (configuration not stated) | -116%
6 | CCC(Nc1nc(CCN)nc2ccccc12)c1cccs1 (configuration not stated) | 63.5%
7 | Cc1cc(C(=O)NCCN2CCCC(C)C2)nn1C (configuration not stated) | -67.5%
8 | NC(=O)CCNC(=O)NCC1(c2ccccc2Cl)CCC1 | -18.5%
9 | COCCN(Cc1sccc1C)C(=O)C1CCCN(C(N)=O)C1 (configuration not stated) | -75.6%
10 | Cn1cc(C2CCCN2Cc2csc(-c3ccccc3)n2)cn1 (configuration not stated) | 53.8%
11 | CCCS(=O)(=O)N1CCC2(CC1)CN(CC1CCOC1)c1ccccc12 (configuration not stated) | 50.8%
12 | CN(C(=O)c1ccc(S(=O)(=O)NC(C)(C)C)cc1)C1(C#N)CCC1 | 5.67%
13 | CSCc1noc(CNC(=O)C2CCN(C3CCCCC3)CC2)n1 | -24.2%
14 | Cc1nc(COC[C@H]2CCC[C@]23CN(CC2CC2)CCO3)cs1 | 32.7%
15 | COc1ccc(C(O)CN2CC(n3nc(C)cc3C)C2)cc1 (configuration not stated) | 49.2%
16 | Cc1nn(C)cc1CN1CCCCCC1c1ccccc1Cl (configuration not stated) | -104%
17 | Cc1ccc(-c2nc(CSCCC(=O)NC(N)=O)co2)cc1 | -132%
18 | CCCN(CCC)c1ncc(S(=O)(=O)c2ccccc2)c(N)n1 | -9.26%
19 | Cc1ncc(CN2CCc3nc4cc(C(C)(C)C)nn4c(O)c3C2)n1C | -104%
20 | Cc1nc(C(=O)N(C)CC2CCCO2)nn1-c1ccccc1C(C)C (configuration not stated) | -143%
21 | CC(NC1(CNS(C)(=O)=O)CCCC1)c1ccccc1 (configuration not stated) | 68.9%
22 | CC(C)(C)OC(=O)NC1CCCN(Cc2cccc(O)c2)C1 (configuration not stated) | 51.7%

Row | Structure (SMILES) | INHIBITION
23 | COCCN1CCCC1c1cccc2c1OCCO2 (configuration not stated) | -0.537%
24 | Oc1cc(CCC2CCCCN2)cc(-c2cccnc2)c1 (configuration not stated) | 69%
25 | COC(=O)N1CCC2(CC1)CC(c1ccccc1)CN(C)C2 (configuration not stated) | -17.2%
26 | Cn1nccc1-c1nc2c(cc1C(=O)O)CCN(C(=O)C1CC1)CC2 | -73.9%
27 | Cn1cc([C@@H]2CN(S(=O)(=O)c3cccnc3)C[C@H]2N)c2ccncc21 | -21.6%
28 | O=C1Nc2ccccc2C1C1CCN(C(=O)C2CC2)CC1 (configuration not stated) | -87.8%
29 | Cc1nc(SC2CCN(c3sccc3C#N)C2=O)oc1C (configuration not stated) | -137%
30 | CN(C)C(=O)CN1C[C@H]2CC[C@@H](C1)N(C(=O)CCn1cncn1)C2 | -87.6%
31 | CCn1ccnc1CN1CCN(C(C)C(=O)N2CCCC2)CC1 (configuration not stated) | -81.3%
32 | Cc1ccc(N[C@@H]2CN(Cc3cc(C)on3)C[C@@H]3CCCO[C@@H]32)nn1 | -84.9%
33 | CC(C)CN1CC[C@@H]2[C@@H]1CCN2S(=O)(=O)c1cccs1 | 17.9%
34 | COCCn1cncc1CN1CCCC(C)(c2ccccc2)C1 (configuration not stated) | 61.5%
35 | CCOc1nn(CC)cc1-c1nnc(SCc2ccccn2)n1C | -121%
36 | CN(C)CCNC(=O)CCC1CCN(C(=O)c2ccc(Cl)cc2O)CC1 | -57.2%
37 | CCN(C(=O)CN1CCCN(c2nc(C)ns2)CC1)C1CC1 | -126%
38 | Cc1cccc(CN2CCC3(CCCN(C(=O)N(C)C)C3)C2=O)n1 (configuration not stated) | -86.4%
39 | Cc1csc(NC(=O)CN2CCc3c(nc(C4CC4)n3C)C2)n1 | -122%
40 | Cc1ccc(N2CCc3ncnc(C4CC4)c3CC2)nn1 | -150%
41 | Cc1ccsc1C(=O)NCc1ccnc(N2CCN(C)CC2)c1 | -35%
42 | COc1ccc2nnc(CCCC(=O)NCCc3ccccn3)n2n1 | -138%
43 | CC(C)CC(NCc1cscn1)c1ccccn1 (configuration not stated) | 32.3%
44 | O=C(C1CC1)N1CCC2(CC1)COCCN2Cc1ccc(F)cc1 | -40.7%

Row | Structure (SMILES) | INHIBITION
45 | CN1CCO[C@@H]2CN(S(=O)(=O)c3ccccc3F)CC[C@@H]2C1 | 50.3%
46 | CN(C)CC(C)(O)CNC(=O)Nc1sc2ccccc2c1Cl (configuration not stated) | 63.2%
47 | CCN(CC)S(=O)(=O)N1CC[C@H](c2ccccc2)[C@H]2NCCCC[C@H]21 | 57.7%
48 | CCCc1nc(CNCC2CCCN2c2cccnn2)cs1 (configuration not stated) | 37.5%
49 | CCc1n[nH]c(C(=O)N2CCN(c3ccc4ccccc4c3)CC2)c1C | -8.02%
50 | CCN1CCC(NC(=O)NCC(O)c2ccc(Cl)c(F)c2)CC1 (configuration not stated) | -34.9%
51 | CN(C)Cc1cn(CC2CCCN(c3nccc4occc34)C2)nn1 (configuration not stated) | 60.5%
52 | c1cc(C2CCN(c3ncnc4c3CCNCC4)CC2)ccn1 | 27.2%
53 | CNC(=O)c1nc(COc2ccc3c(c2)OCO3)no1 | -139%
54 | CCCc1cc(N2CCC(NC3CCC(O)CC3)CC2)nc(C)n1 (configuration not stated) | -161%
55 | COc1ccc(C2CCCN2C(=O)NCCCn2ccnc2)cc1 (configuration not stated) | 61.9%
56 | Cc1ncc(CNC(=O)CCOc2ccccc2)c(C2CCCN2C)n1 (configuration not stated) | -57%
57 | Cn1cc(C2CCCN2Cc2csc(Cc3ccccc3)n2)cn1 (configuration not stated) | 13.8%
58 | N#Cc1cccc(C(=O)N2CCCC(O)(CO)CC2)c1 (configuration not stated) | -41.3%
59 | c1cncc(C[C@@H]2CC[C@H](CN3CCCOCC3)O2)c1 | -54%
60 | Cc1csc(N2CCN(C(=O)C3(C#N)CCCC3)CC2)n1 | -111%
61 | CCCn1ccnc1CN1CCCC(O)(CN(C)C)CC1 (configuration not stated) | -44.8%
62 | NC(=O)C1(CCCc2ccccn2)CCCN(Cc2ccncc2)C1 (configuration not stated) | -123%
63 | CN(C)c1ccc(C(=O)N2CCC(c3cc4cnccc4[nH]3)CC2)cc1 | 29.8%
64 | O=C(O)c1cc(-c2ccc3c(c2)OCO3)cc(S(=O)(=O)NC2CC2)c1 | -33.6%
65 | COc1ccc(Cl)cc1NCc1cc(C)on1 | -142%
66 | CS(=O)(=O)NC[C@]12COC[C@H]1CN(CCc1ccccc1)C2 | -29.9%

Row | Structure (SMILES) | INHIBITION
67 | CCC[C@@H]1CN(C(=O)c2ccccc2-c2ncc[nH]2)C[C@H]1N(C)C | -80.9%
68 | O=C(NC1CCC1)C1=NOC2(CCN(Cc3ccco3)C2)C1 (configuration not stated) | -31.3%
69 | Cc1nnc(SCC(=O)NCc2ccc3c(c2)CCC(=O)N3)s1 | -34.4%
70 | CN(CC1CCCCO1)c1nc(-c2cccnc2)nc2c1CCNC2 (configuration not stated) | -14.1%
71 | CCn1nc2c(cc1=O)CN(Cc1nc(CCOC)no1)CC2 | -151%
72 | c1cnc(-c2noc(C3CN(Cc4ccc5c(c4)CCO5)C3)n2)cn1 | 4.79%
73 | CC(C(=O)Nc1ccccc1F)S(C)(=O)=O (configuration not stated) | -75.4%
74 | CC(O)CCN(C)S(=O)(=O)Cc1ccc(Br)cc1 (configuration not stated) | -23.8%
75 | O=C(NCC1(O)CCOC1)NCC1(c2ccccc2Cl)CCC1 (configuration not stated) | -90.2%
76 | CCn1cc(-c2cc(-c3cc(CC(=O)O)cs3)nc(N)c2C#N)c(C)n1 | -125%
77 | O=C(CCc1ccccn1)N1CCCC(n2cncn2)C1 (configuration not stated) | -46.3%
78 | Cc1nc(CN2CCN(C(=O)NC(C)c3cccnc3)CC2)cs1 (configuration not stated) | 56.3%
79 | O=S(=O)(c1cccc(Cl)c1)N1CCCC(Cn2cncn2)C1 (configuration not stated) | -36.3%
80 | O=C1CC(c2cccnc2)c2c(sc3c2CCCC3)N1 (configuration not stated) | 29.8%
81 | COc1ncc(C2(O)CCN(Cc3c(F)cccc3F)CC2)c(OC)n1 | 13.1%
82 | Cc1ccc(-c2noc(CN3CCn4c(nnc4C4CC4)C3)n2)cc1 | -44.9%
83 | Cc1cc(C)c(CCNC(=O)CN2CCCN(C(N)=O)CC2)c(C)c1 | -67.4%
84 | c1ccc(C2(CNCc3cnc(N4CCOCC4)nc3)CC2)cc1 | -22.6%
85 | N#CCCCS(=O)(=O)NC1(c2cccc(Br)c2)CC1 | -148%
86 | COc1ccc(-n2cc(CCO)cn2)cc1C | -136%
87 | COCc1nn(CC2CC2)c2c1CN(Cc1cccs1)CC2 | 50%
88 | O=C(CCC(=O)N1CCCC1c1cccs1)N1CCc2sccc2C1 (configuration not stated) | -117%

Row | Structure (SMILES) | INHIBITION
89 | c1ncn(CC2CCCN(Cc3cn4ccsc4n3)C2)n1 (configuration not stated) | -48.4%
90 | CNS(=O)(=O)CCCN1CCCCCC1c1ccc(C)o1 (configuration not stated) | 10.3%
91 | CC(C)CC(=O)N1CC(=O)c2sc(Nc3ccc(F)cc3F)nc2C1 | -30.6%
92 | O=C1NCC2(CCC(C(=O)N3CCC(O)CC3)CC2)Oc2ccccc21 (configuration not stated) | -99.2%
93 | Cc1ccc(N2CCCC(NCc3ccc(C)s3)C2)nn1 (configuration not stated) | -34.1%
94 | CC(C)(C)c1cn(C2CCN(C3CCSC3)CC2)nn1 (configuration not stated) | -103%
95 | CC(C)Nc1nc(N2CCCC2)nc2c1CN(S(C)(=O)=O)CC2 | 50.6%
96 | CCC(N)C(=O)N1CCC(OCc2ccc(Cl)c(Cl)c2)CC1 (configuration not stated) | 65.5%
97 | O=C1NCc2ccccc2CC12CCCN(CCCc1ccccc1)C2 (configuration not stated) | 39.2%
98 | Cc1cccn2cc(CN3CCCC(O)C3)nc12 (configuration not stated) | -34.8%
99 | CNC(=O)CN1CCCC12CCN(C(=O)c1ccc(F)cc1)CC2 | -39%
100 | COc1ccc(NC(=O)CNc2ccc(Br)cc2F)cc1 | -68.8%
101 | CS(=O)(=O)NCc1nnc2n1CCN(Cc1ccncc1)C2 | -3.62%
102 | CC(C)Nc1ncnc2c1CCN(C(=O)CCc1ccccc1)CC2 | -74.7%
103 | COc1ccc2c(c1)C(NCCc1ncc(C)s1)CCCO2 (configuration not stated) | -31.7%
104 | CCN(Cc1noc(CC(C)C)n1)Cc1cc2ccc(F)cc2[nH]c1=O | -109%
105 | COc1ncccc1CNCc1c(C(C)C)nn(C)c1OC | -29.9%
106 | O=C(NCC(F)F)c1ccc(S(=O)(=O)NCCc2ccncc2)cc1 | 16.5%
107 | COc1ccc(CN(CCC#N)CCN2CCOCC2)cc1OC | -43.2%
